# According to PubChem BioAssay (NCATS):
# Records with an inconclusive call do not appear. Active and inactive are the calls of the source. Unless noted, calls come from the whole dose curve; as a rule, active = well fitted curve in either direction with a large enough effect (not every such curve was filed as active); inconclusive = small, poorly fitted or top-dose-only effect, or another doubt; inactive = flat fitted curve, though single readings scatter.
# Experiments:
# [1] = target: Lysosomal acid glucosylceramidase (Homo sapiens) (UniProt P04062); experiment: Glucocerebrosidase-p2 (AID 348; in the data active = potency below about 10 µM; note: potency is the fitted concentration of half-maximal effect); details: purified GBA, blue fluorogenic substrate, 40 min
# Sequence of Lysosomal acid glucosylceramidase (Homo sapiens) (P04062 whole entry, looked up): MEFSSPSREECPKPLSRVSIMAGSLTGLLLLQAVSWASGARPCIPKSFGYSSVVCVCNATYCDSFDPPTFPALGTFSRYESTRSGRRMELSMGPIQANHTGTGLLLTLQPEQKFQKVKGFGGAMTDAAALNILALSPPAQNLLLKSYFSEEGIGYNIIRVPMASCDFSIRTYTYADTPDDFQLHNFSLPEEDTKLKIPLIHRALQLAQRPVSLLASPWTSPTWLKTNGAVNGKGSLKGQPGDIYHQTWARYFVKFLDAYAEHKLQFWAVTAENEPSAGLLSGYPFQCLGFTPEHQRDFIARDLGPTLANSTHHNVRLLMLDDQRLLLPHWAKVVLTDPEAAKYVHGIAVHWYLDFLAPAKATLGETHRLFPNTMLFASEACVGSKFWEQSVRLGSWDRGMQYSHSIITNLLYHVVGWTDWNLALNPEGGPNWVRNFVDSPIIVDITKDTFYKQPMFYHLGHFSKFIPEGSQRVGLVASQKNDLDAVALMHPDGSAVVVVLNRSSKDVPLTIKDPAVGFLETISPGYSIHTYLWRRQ
# How it was run: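 Normal human glucocerebrosidase (0.2 nM) with blue fluorogenic substrate (80 uM final) in citrate/phosphate pH 5.9 with 10mM sodium taurocholate, 0.01% tween-20; 40 min RT, NaOH/glycine stop; fluorescence Ex 365/Em 440; AC50 from a titration from 0.6 nM upwards.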
# [2] = AP1 Signaling Pathway (AID 357); details: ME-180 AP-1-bla reporter, EGF-induced, beta-lactamase ratio, 5 h; at 7.69 µM (top of the series) unless noted;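 note: ME-180 reporter cells stimulated with EGF at its EC50 level; % is set by controls: 0 for no effect and ±100 for the full control effect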
# How it was run: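 Cells are seeded overnight, exposed to compound titrations and an EC50 level of EGF for 5 hours at 37 °C, then loaded with CCF4 dye for 2.5 hours. Beta-lactamase activity under the AP-1 element is read as a blue/green ratio.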
# [3] = NFAT Signaling Pathway (AID 444); details: Jurkat NFAT-bla M1, carbachol, beta-lactamase ratio, 5 h; at 7.69 µM (top of the series) unless noted;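 note: carbachol stimulus at about its EC50 of 1 µM final; % is set by controls: 0 for no effect and ±100 for the full control effect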
# How it was run: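 Read-out: CCF4 FRET ratio (460 nm/530 nm) after 1 h RT dye loading, used for %activity and AC50 from titration series. Cells: Jurkat NFAT-β-lactamase/M1 line, treated with compound plus 1 uM carbachol for 5 h, 37 °C.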
# [4] = Stat Signaling Pathway (AID 446); details: ME-180 SIE beta-lactamase reporter, IL-6 stimulated, 5 h; at 7.69 µM (top of the series) unless noted;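 note: ME-180 cervical cancer cells given 40 pM IL-6 alongside compound; SIE-controlled beta-lactamase reporter measured as 460/530 nm FRET emission ratio; % is set by controls: 0 for no effect and ±100 for the full control effect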
# How it was run: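 FRET read-out (405 nm excitation, 460/530 nm emission) of a beta-lactamase reporter under a STAT-inducible element in ME-180 cervical carcinoma cells. Cells with compound receive 40 pM IL-6 for 5 h. Values are normalised to AC90 stimulation and AC90 JAK-inhibitor controls.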
# [5] = target: Glucocorticoid receptor (Homo sapiens) (UniProt P04150); experiment: GR-GFP Redistribution (AID 450;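 active = compounds whose dose series gives a full or clear partial fitted curve of increased nuclear translocation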; note: potency is the fitted concentration of half-maximal effect); details: U2OS GR-GFP nuclear translocation, laser cytometry, 2 h
# Sequence of Glucocorticoid receptor (Homo sapiens) (P04150 whole entry, looked up, the tested form may be a part): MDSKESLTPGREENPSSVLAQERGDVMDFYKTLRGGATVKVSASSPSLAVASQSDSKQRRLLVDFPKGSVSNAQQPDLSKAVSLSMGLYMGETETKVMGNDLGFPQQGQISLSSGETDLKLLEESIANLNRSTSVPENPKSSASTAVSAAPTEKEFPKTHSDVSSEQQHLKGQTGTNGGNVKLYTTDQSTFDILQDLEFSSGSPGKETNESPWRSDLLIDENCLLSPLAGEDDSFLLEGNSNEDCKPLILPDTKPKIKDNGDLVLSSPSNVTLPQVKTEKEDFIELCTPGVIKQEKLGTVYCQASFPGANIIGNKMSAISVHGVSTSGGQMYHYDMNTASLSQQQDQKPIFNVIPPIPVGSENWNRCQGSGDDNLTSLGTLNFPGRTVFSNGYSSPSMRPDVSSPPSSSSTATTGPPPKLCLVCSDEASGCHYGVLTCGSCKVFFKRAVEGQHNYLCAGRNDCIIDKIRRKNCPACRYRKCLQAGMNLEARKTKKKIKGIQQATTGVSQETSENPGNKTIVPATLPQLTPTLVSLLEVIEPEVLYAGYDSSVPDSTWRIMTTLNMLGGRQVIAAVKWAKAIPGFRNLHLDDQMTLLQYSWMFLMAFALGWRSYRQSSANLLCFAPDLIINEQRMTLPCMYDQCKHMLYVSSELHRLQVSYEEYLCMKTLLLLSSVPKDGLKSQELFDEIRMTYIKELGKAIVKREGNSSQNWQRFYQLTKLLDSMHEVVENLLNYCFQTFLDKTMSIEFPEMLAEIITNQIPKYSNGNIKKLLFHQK
# [6] = target: Glucocorticoid receptor (Homo sapiens) (UniProt P04150); experiment: GR-EFC Redistribution (AID 451; calls by dose curve; note: potency is the fitted concentration of half-maximal effect); details: CHO-K1 GR-EFC translocation, beta-gal luminescence, 2 h
# How it was run: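 Translocation of GR-ED fusion to nuclear EA restores b-gal, read by luminescence after 1 h room-temperature detection. Engineered CHO-K1 biosensor cells, 1,000/well, exposed 2 h at 37 C to titrations up to 46 uM final.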
# [7] = target: Mitogen-activated protein kinase 10 (Mus musculus) (UniProt Q61831); experiment: JNK3 AlphaScreen Assay (AID 530); details: JNK3 lysate, c-Jun phosphorylation; series mostly up to 57.1 µM;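 note: kinase came from lysate of stimulated human HepG2 cells; signal reports phosphorylation of biotinylated GST-cJun 1-79 at Ser73 with 10 µM ATP; % is set by controls: 0 for no effect and ±100 for the full control effect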
# How it was run: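 qHTS titrations with 15 min compound pre-incubation before adding ATP (10 uM final). Read-out: AlphaScreen of Ser73-phosphorylated biotin-GST-cJun using HepG2 lysate JNK3 activated by IL-1β and TNFα.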
# [8] = target: 3',5'-cyclic-AMP phosphodiesterase 4B (Homo sapiens) (UniProt Q07343); experiment: qHTS Assay for Inhibitors of PDE-IV (AID 607; active = well fitted activation curve with a large enough effect in the main read-out, with a control signal flat, not every such curve was filed as active; note: % of control where 0% means no effect); details: HEK293 ACTOne CNG channel cells, membrane potential fluorescence; series mostly up to 22.9 µM
# Sequence of 3',5'-cyclic-AMP phosphodiesterase 4B (Homo sapiens) (Q07343 whole entry, looked up): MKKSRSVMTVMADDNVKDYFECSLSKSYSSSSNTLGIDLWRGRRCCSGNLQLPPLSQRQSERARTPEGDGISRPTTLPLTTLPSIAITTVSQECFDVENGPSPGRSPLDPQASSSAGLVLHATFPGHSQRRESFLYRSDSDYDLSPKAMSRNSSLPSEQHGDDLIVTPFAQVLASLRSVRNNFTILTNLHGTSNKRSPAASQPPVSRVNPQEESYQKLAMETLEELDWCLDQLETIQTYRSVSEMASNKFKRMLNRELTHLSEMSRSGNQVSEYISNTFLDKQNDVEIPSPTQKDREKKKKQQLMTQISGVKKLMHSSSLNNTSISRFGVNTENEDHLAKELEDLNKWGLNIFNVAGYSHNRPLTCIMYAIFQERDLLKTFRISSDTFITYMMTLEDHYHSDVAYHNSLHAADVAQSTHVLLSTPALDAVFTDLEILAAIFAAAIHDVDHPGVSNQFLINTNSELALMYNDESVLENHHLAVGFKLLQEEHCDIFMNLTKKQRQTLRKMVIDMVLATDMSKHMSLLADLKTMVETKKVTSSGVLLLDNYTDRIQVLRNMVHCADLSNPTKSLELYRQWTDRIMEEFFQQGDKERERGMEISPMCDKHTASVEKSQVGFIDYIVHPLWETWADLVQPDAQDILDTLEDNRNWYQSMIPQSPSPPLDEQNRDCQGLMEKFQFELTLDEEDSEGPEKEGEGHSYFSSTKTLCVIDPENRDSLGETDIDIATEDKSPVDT
# How it was run: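 Cell-based read-out of cAMP via a modified cyclic nucleotide-gated channel and membrane potential dye (535/590 nm) in HEK293 cells expressing PDE4 endogenously. Compounds tested up to 22.9 uM final; 100 uM RO 20-1724 reference.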
# [9] = target: Cytochrome P450 3A4 (Homo sapiens) (UniProt P08684); experiment: qHTS Assay for Activators of Cytochrome P450 3A4 (AID 885; active = well fitted curve in the direction sought with a large enough effect; an effect the other way counts as inactive or inconclusive; note: nearly all actives have a fitted effect of over 65% in size; note: potency is the fitted concentration of half-maximal effect); details: recombinant CYP3A4, Luciferin-PPXE luminescence, 60 min; series mostly up to 57.1 µM
# Sequence of Cytochrome P450 3A4 (Homo sapiens) (P08684 whole entry, looked up): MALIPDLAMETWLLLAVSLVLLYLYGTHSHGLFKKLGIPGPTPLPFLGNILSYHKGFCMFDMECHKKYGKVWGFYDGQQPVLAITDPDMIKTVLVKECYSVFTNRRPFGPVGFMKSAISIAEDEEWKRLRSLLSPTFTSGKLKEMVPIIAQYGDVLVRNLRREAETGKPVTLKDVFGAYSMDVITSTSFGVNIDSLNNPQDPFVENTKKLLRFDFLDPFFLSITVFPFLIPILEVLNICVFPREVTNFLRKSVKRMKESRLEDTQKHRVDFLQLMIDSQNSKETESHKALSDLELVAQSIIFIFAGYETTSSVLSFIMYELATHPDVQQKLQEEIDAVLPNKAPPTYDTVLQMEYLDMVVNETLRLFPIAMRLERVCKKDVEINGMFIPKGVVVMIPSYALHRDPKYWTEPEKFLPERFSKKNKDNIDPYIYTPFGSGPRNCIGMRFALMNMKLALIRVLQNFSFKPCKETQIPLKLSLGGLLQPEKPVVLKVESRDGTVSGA
# How it was run: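 Luminescent readout of luciferin formed from 25 uM Luciferin-PPXE (KM level) by 20 nM CYP3A4 in 200 mM KPO4, with 60 min NADPH-driven reaction at room temperature after 10 min compound exposure. Ketoconazole (57 uM) defined 100% inhibition.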
# [10] = target: Cytochrome P450 2C19 (Homo sapiens) (UniProt P33261); experiment: qHTS Assay for Inhibitors and Substrates of Cytochrome P450 2C19 (AID 899; active = well fitted curve in the direction sought with a large enough effect; an effect the other way counts as inactive or inconclusive; note: nearly all actives have a fitted effect of over 60% in size; note: potency is the fitted concentration of half-maximal effect); details: recombinant CYP2C19, luciferin-H EGE luminescence; series mostly up to 57.1 µM
# Sequence of Cytochrome P450 2C19 (Homo sapiens) (P33261 whole entry, looked up): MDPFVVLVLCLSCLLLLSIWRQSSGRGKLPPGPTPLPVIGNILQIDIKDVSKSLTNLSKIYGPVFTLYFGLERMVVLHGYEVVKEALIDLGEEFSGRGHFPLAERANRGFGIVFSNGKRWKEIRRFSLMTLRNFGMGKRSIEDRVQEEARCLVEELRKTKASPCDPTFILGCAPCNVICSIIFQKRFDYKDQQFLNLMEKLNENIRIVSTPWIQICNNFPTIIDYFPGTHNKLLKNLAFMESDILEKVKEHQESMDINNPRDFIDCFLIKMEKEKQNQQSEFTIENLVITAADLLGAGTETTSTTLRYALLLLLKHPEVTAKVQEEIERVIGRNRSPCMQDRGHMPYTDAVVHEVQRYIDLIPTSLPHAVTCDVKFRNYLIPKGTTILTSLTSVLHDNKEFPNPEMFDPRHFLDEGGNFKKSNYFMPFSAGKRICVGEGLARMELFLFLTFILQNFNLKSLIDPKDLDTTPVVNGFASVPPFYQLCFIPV
# How it was run: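 5nM enzyme + 10uM Luciferin-H EGE (=KM), 50mM KPO4; cpd pin-transferred, 10 min 37C; NADPH regen, 60 min 37C; stopped w/ luciferin detection reagent, 20 min; luminescence. Normalized to 57uM ketoconazole (AC100).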
# [11] = Confirmation and Secondary Assay for Modulators of Hemoglobin Beta Chain Splicing at IVS2 654 locus (AID 910; active = well fitted curve in the direction sought with a large enough effect; an effect the other way counts as inactive or inconclusive;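 note: HeLa cells stably carrying EGFP split by mutant beta-globin IVS2-654 intron; per-well total GFP intensity by laser scanning cytometry after 2-day treatment; % of control where 0% means no effect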); details: HeLa EGFP-654 splicing reporter, GFP fluorescence, 48 h; series mostly up to 38.3 µM
# How it was run: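 Readout: per-well total peak green fluorescence (488 nm ex, 500–520 nm em) from objects 5–250 µm, reflecting correct splicing of an EGFP-654 reporter. Compounds were applied for 2 days at 37 °C to overnight-plated HeLa EGFP-654 cells; controls were DMSO and 500 nM IVS2-654 PNA.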
# [12] = qHTS Assay for Identification of Small Molecule Agonists for Hypoxia Response Element Signaling Pathway (AID 914; active = well fitted activation curve with a large enough effect in the signal ratio, with a control signal flat, not every such curve was filed as active; the % refers to the signal ratio; note: % of control where 0% means no effect); details: ME-180 (cervical carcinoma) HRE-bla reporter, beta-lactamase ratio, CoCl2, 17 h; activation: stronger effect = higher value
# How it was run: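 Positive modulation of EC50 CoCl2-induced hypoxia response element signaling is measured in ME-180 cells with a beta-lactamase reporter. Compounds are titrated, incubation runs 17 hours, and %Activity derives from the blue/green ratio.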
# [13] = Confirmation and Secondary Assay for Modulators of Hemoglobin Beta Chain Splicing at IVS2 705 locus (AID 930; active = well fitted curve in the direction sought with a large enough effect; an effect the other way counts as inactive or inconclusive;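 note: HeLa cells stably expressing the EGFP-705 splicing reporter; GFP fluorescence per well restored by corrected splicing of the IVS2-705 intron in EGFP; % of control where 0% means no effect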); details: HeLa EGFP-705 splicing reporter, GFP fluorescence, 48 h; series mostly up to 38.3 µM
# How it was run: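 First, HeLa EGFP-705 cells are seeded at 500/well in Optimem with 2% FCS and left overnight. Next, compound or DMSO is added for 2 days. Finally wells are laser-scanned and total peak GFP intensity scored.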
# [14] = qHTS Assay for Lipid Storage Modulators (AID 1519; calls by dose curve); details: Drosophila S3 cells, BODIPY lipid droplet/cell ratio, laser cytometry, cells loaded with oleic acid; for activity change, negative = inhibition: at 57.5 µM (top of the series)
# How it was run: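 Cells seeded at 5,000 per well were treated with compounds over a concentration series and loaded with oleic acid (400 uM, as added). Lipid droplet fluorescence (488 nm excitation, 500-530 nm channel) was read by laser-scanning cytometry and normalized to 20 uM Triacsin C.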
# [15] = Primary qHTS for small molecule stabilizers of the endoplasmic reticulum resident proteome: Secreted ER Calcium Modulated Protein (SERCaMP) assay (AID 1508630; active = well fitted curve in the direction sought with a large enough effect; an effect the other way counts as inactive or inconclusive; note: % is set by controls: 0 for no effect and ±100 for the full control effect); details: SH-SY5Y GLuc-SERCaMP (Gaussia luciferase released on ER calcium loss) secretion, thapsigargin, luminescence; series mostly up to 38.4 µM
# How it was run: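 The SH-SY5Y reporter protocol was run at 3 concentrations up to 38.3 uM (primary) or 11 concentrations (follow-up): 16 h compound, 100 nM thapsigargin for 4 h, then extracellular luciferase luminescence.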
# [16] = target: Ubiquitin carboxyl-terminal hydrolase 1 (Homo sapiens) (UniProt O94782); experiment: Inhibitors of USP1/UAF1: Pilot qHTS (AID 504865; active = well fitted curve in the direction sought with a large enough effect; an effect the other way counts as inactive or inconclusive;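 note: rhodamine fluorescence freed from ubiquitin-rhodamine substrate followed over time; top concentration of the series differs between compounds; % is set by controls: 0 for no effect and ±100 for the full control effect; nearly all actives have a fitted effect of over 35% in size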); details: purified USP1/UAF1, Ub-rhodamine cleavage fluorescence; series mostly up to 54.9 µM
# How it was run: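 USP1/UAF1 complex at 1 nM preincubated 15 min at room temperature with compound, then Ub-Rho substrate added at 150 nM final. Fluorescence (480/540 nm) read kinetically in 50 mM HEPES pH 7.8, 0.5 mM EDTA, 1 mM TCEP, 0.1 mg/ml BSA, 0.01% Tween-20.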
# [17] = target: Cytochrome P450 1A2 (Homo sapiens) (UniProt P05177); experiment: p450-cyp1a2 (AID 410; calls by dose curve; note: potency is the fitted concentration of half-maximal effect;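 for activity change, negative = inhibition: -100% = full effect of reference inhibitor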); details: recombinant CYP1A2, luciferin-ME demethylation, luminescence; series mostly up to 57 µM
# Sequence of Cytochrome P450 1A2 (Homo sapiens) (P05177 whole entry, looked up): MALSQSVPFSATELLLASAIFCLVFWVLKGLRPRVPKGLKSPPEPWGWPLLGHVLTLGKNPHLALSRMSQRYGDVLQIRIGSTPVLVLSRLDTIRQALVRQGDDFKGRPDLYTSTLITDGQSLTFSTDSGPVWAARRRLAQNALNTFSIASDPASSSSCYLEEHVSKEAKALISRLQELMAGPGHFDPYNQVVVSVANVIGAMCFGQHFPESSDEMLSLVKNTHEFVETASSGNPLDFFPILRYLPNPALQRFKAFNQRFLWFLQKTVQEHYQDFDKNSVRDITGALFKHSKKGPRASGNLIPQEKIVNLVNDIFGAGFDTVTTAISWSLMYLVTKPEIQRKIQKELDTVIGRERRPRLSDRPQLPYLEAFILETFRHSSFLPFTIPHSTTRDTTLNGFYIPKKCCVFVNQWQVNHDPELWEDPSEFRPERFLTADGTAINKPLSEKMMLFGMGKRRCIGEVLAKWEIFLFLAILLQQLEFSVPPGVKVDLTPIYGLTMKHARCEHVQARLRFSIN
# How it was run: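 O-Demethylation of luciferin 6' methyl ether by human CYP1A2 is monitored as luciferase luminescence. Substrate sits at Km (100uM); enzyme is 20nM. Values are scaled to 57 uM furafylline as maximal inhibition.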
# [18] = target: Cytochrome P450 2C9 (Homo sapiens) (UniProt P11712); experiment: qHTS Assay for Inhibitors and Substrates of Cytochrome P450 2C9 (AID 883; active = well fitted curve in the direction sought with a large enough effect; an effect the other way counts as inactive or inconclusive; note: % is set by controls: 0 for no effect and ±100 for the full control effect; nearly all actives have a fitted effect of over 60% in size); details: recombinant CYP2C9, luciferin-H luminescence, 60 min; series mostly up to 57.1 µM
# Sequence of Cytochrome P450 2C9 (Homo sapiens) (P11712 whole entry, looked up): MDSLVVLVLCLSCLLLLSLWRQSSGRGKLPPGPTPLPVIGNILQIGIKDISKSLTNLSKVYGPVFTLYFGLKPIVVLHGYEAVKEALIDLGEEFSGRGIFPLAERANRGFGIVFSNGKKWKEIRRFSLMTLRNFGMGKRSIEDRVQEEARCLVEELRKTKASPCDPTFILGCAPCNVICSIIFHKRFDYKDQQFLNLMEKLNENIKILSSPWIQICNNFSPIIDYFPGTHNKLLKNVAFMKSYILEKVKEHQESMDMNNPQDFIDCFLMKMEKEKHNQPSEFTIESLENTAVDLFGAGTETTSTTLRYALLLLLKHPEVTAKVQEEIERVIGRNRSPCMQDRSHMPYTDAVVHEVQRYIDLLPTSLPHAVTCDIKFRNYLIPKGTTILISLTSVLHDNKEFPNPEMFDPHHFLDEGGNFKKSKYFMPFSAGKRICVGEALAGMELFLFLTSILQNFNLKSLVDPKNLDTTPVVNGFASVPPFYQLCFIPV
# How it was run: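 Inhibition of CYP2C9 is scored as loss of luminescence, with 57uM sulphaphenazole defining 100% inhibition. Substrate Luciferin-H is used at 100uM, equal to its KM; enzyme at 10nM in 25mM KPO4, 60 min at 37C with NADPH regeneration.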
# [19] = target: Cytochrome P450 3A4 (Homo sapiens) (UniProt P08684); experiment: qHTS Assay for Inhibitors and Substrates of Cytochrome P450 3A4 (AID 884; active = well fitted curve in the direction sought with a large enough effect; an effect the other way counts as inactive or inconclusive; note: % is set by controls: 0 for no effect and ±100 for the full control effect; nearly all actives have a fitted effect of over 50% in size); details: recombinant CYP3A4, Luciferin-PPXE luminescence; series mostly up to 57.1 µM
# How it was run: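 Luminescent readout of luciferin produced by CYP3A4 (20 nM) dealkylation of Luciferin-PPXE, 25 uM (its KM). NADPH-driven reaction ran 60 min at RT after 10 min compound preincubation; data scaled to 57 uM ketoconazole as 100% inhibition.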
# [20] = target: Cytochrome P450 2D6 (Homo sapiens) (UniProt P10635); experiment: qHTS Assay for Inhibitors and Substrates of Cytochrome P450 2D6 (AID 891; active = well fitted curve in the direction sought with a large enough effect; an effect the other way counts as inactive or inconclusive; note: potency is the fitted concentration of half-maximal effect; nearly all actives have a fitted effect of over 60% in size); details: recombinant CYP2D6, luciferin-ME EGE luminescence; series mostly up to 57.1 µM
# Sequence of Cytochrome P450 2D6 (Homo sapiens) (P10635 whole entry, looked up): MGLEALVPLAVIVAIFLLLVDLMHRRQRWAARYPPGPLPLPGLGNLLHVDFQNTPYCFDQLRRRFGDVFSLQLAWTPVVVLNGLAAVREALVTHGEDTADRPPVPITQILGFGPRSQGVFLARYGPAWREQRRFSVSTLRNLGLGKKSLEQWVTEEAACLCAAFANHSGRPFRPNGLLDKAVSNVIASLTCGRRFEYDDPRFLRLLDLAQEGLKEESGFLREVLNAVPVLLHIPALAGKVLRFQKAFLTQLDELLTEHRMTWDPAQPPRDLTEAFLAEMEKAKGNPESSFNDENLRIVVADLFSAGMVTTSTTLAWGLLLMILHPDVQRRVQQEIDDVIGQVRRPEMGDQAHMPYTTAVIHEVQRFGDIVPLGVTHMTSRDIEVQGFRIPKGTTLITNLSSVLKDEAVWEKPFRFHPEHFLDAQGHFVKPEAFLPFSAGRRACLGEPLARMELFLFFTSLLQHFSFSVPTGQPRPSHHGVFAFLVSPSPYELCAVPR
# How it was run: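 Luminescent read-out of luciferin formed by 5 nM human CYP2D6 demethylating 30 uM Luciferin-ME EGE (Km level) over 60 min at room temperature after NADPH regeneration addition. Data normalized to full inhibition by 1.43 uM quinidine.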
# [21] = measured here: cell count channel max response
# [22] = measured here: lipid channel max response
smiles,measurement,setting,value
CC(=O)NCCNc1nc(-c2ccccc2Cl)nc2ccccc12,Potency,[1],> 11.4 µM (inactive)
same,"activity change, negative = inhibition",[2],22.6% (inactive)
same,"activity change, negative = inhibition",[3],-5.34% (inactive)
same,"activity, negative = inhibition",[4],-10.3% (inactive)
same,Potency,[5],> 46 µM (inactive)
same,Potency,[6],> 46 µM (inactive)
same,outcome,[7],inactive
same,Potency,[8],inactive
same,Potency,[9],inactive
same,Potency,[10],3.98 µM (active)
same,outcome,[11],inactive
same,activation,[12],19.9% (inactive)
same,outcome,[13],inactive
same,"activity change, negative = inhibition",[14],8.12% (inactive)
same,max response,[14]; [21],11.5%
same,max response,[14]; [22],20.7%
same,Potency,[15],inactive
N#Cc1cccc(-c2cc(NCc3cccs3)ncn2)c1,Potency,[1],> 11.4 µM (inactive)
same,"activity change, negative = inhibition",[2],-6.14% (inactive)
same,"activity change, negative = inhibition",[3],12.6% (inactive)
same,"activity, negative = inhibition",[4],-3.35% (inactive)
same,Potency,[5],> 46 µM (inactive)
same,Potency,[6],> 46 µM (inactive)
same,outcome,[7],inactive
same,Potency,[8],inactive
same,Potency,[9],inactive
same,outcome,[11],inactive
same,outcome,[13],inactive
same,"activity change, negative = inhibition",[14],3.14% (inactive)
same,max response,[14]; [21],-10.3%
same,max response,[14]; [22],-10.9%
same,Potency,[16],inactive
same,Potency,[15],inactive
O=C(c1ccco1)N1CCC[C@@]2(CCN(Cc3nccs3)C2)C1,Potency,[1],> 11.4 µM (inactive)
same,Potency,[17],inactive
same,"activity change, negative = inhibition",[3],-14% (inactive)
same,"activity, negative = inhibition",[4],-3.91% (inactive)
same,Potency,[6],> 46 µM (inactive)
same,outcome,[7],inactive
same,Potency,[8],inactive
same,Potency,[9],inactive
same,"activity change, negative = inhibition",[14],4.23% (inactive)
same,max response,[14]; [21],5.76%
same,max response,[14]; [22],12.9%
same,Potency,[15],inactive
CC(=O)N1CCC2(CC1)CN(c1ccncc1)C2,Potency,[1],> 11.4 µM (inactive)
same,Potency,[17],inactive
same,"activity change, negative = inhibition",[3],0.609% (inactive)
same,"activity, negative = inhibition",[4],0.403% (inactive)
same,Potency,[6],> 46 µM (inactive)
same,outcome,[7],inactive
same,Potency,[8],inactive
same,Potency,[18],inactive
same,"activity change, negative = inhibition",[14],2.66% (inactive)
same,max response,[14]; [21],11.6%
same,max response,[14]; [22],16.2%
same,Potency,[15],inactive
COCC(=O)N1CCC2(CCCN(C(=O)Nc3ccc(OC)cc3)C2)CC1,Potency,[1],> 11.4 µM (inactive)
same,Potency,[17],inactive
same,"activity change, negative = inhibition",[3],13.5% (inactive)
same,"activity, negative = inhibition",[4],-3.45% (inactive)
same,Potency,[6],> 46 µM (inactive)
same,outcome,[7],inactive
same,Potency,[8],inactive
same,Potency,[9],inactive
same,Potency,[10],inactive
same,"activity change, negative = inhibition",[14],5.43% (inactive)
same,max response,[14]; [21],13.8%
same,max response,[14]; [22],18.7%
same,Potency,[15],inactive
CS(=O)(=O)N1CCC2(CCN(C(c3ccccc3)c3ccccc3)CC2)CC1,Potency,[1],> 11.4 µM (inactive)
same,Potency,[17],inactive
same,"activity change, negative = inhibition",[3],-8.24% (inactive)
same,"activity, negative = inhibition",[4],3.12% (inactive)
same,Potency,[6],> 46 µM (inactive)
same,outcome,[7],inactive
same,Potency,[8],inactive
same,Potency,[19],inactive
same,Potency,[9],12.6 µM (active)
same,Potency,[20],3.16 µM (active)
same,"activity change, negative = inhibition",[14],0.47% (inactive)
same,max response,[14]; [21],-0.926%
same,max response,[14]; [22],0.776%
same,Potency,[15],inactive
O=C(Nc1cccc(F)c1)N1CC[C@@]2(CCCN(C(=O)c3cccc(F)c3)C2)C1,"activity change, negative = inhibition",[2],-6.61% (inactive)
same,Potency,[17],12.6 µM (active)
same,"activity change, negative = inhibition",[3],16.9% (inactive)
same,"activity, negative = inhibition",[4],-1.65% (inactive)
same,outcome,[7],inactive
same,Potency,[8],inactive
same,Potency,[9],inactive
same,"activity change, negative = inhibition",[14],6.49% (inactive)
same,max response,[14]; [21],12.4%
same,max response,[14]; [22],22.3%
same,Potency,[15],inactive
